These results are taken from PubChem BioAssay (NCATS).

The structures appear in SMILES notation. Records with an inconclusive call do not appear. The source made the active and inactive calls. Calls come from the whole dose curve; as a rule, active = well fitted curve in the direction sought with a large enough effect; inconclusive = small, poorly fitted or top-dose-only effect, or another doubt; inactive = no such curve, though single readings can be large; an effect the other way counts as inactive or inconclusive.

A short description of experiment [1]: qHTS of pediatric cancer cell lines to identify multiple opportunities for drug repurposing: Confirmatory screen for DAOY cells (AID 1347114). Note: nearly all actives have a fitted effect of over 65% in size. The note with it: DAOY medulloblastoma cells viability, cytotoxicity qHTS; series mostly up to 45.9 µM. The gist of the method:
(§1)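 Viability measured as metabolically active cells via CellTiter-Glo luminescence following 48 hours of compound exposure, 11-point dilutions in confirmatory testing. 500-1,000 cells/well plated 5 hours before dosing; controls were DMSO and 2.3 µM bortezomib.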

Experiment [2] can be described thus: qHTS of pediatric cancer cell lines to identify multiple opportunities for drug repurposing: Confirmatory screen for SJ-GBM2 cells (AID 1347116). Note: nearly all actives have a fitted effect of over 60% in size. The conditions noted are these: SJ-GBM2 glioblastoma cells, viability; series mostly up to 45.9 µM. The gist of the method: as §1
Experiment [3] can be described thus: qHTS of pediatric cancer cell lines to identify multiple opportunities for drug repurposing: Confirmatory screen for BT-37 cells (AID 1347117). Note: potency is the fitted concentration of half-maximal effect; nearly all actives have a fitted effect of over 55% in size. The conditions noted are these: BT-37 pediatric cancer cells, viability; activity change, negative = cytotoxic: at 45.9 µM (top of the series). In a few lines:
(§2)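 Cells (500-1,000/well) in growth media were settled 5 h at 37 degrees C, then given compounds for 48 h. Viability was read as CellTiter-Glo luminescence. Primary runs used MIPE at 11 points (0.78 nM-46 µM) and NPC at 8 points (0.59 nM-46 µM); follow-ups used 11 points.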

A short description of experiment [4]: qHTS of pediatric cancer cell lines to identify multiple opportunities for drug repurposing: Confirmatory screen for TC32 cells (AID 1347118).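 Note: potency is the fitted concentration of half-maximal effect; cells exposed to compound for 48 h before the read; nearly all actives have a fitted effect of over 65% in size.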 The conditions noted are these: TC32 Ewing sarcoma cells viability qHTS; series mostly up to 45.9 µM. In a few lines: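 TC32 cells, 500-1,000/well in growth medium, compound-treated 48 h at 37 °C; viability from CellTiter-Glo luminescence. Primary screen: MIPE 11-point (0.78 nM–46 µM final), NPC 8-point (0.59 nM–46 µM final); confirmatory at 11-point dilutions.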
(In general: In qHTS, concentration-response curves come from the screen itself.)

A short description of experiment [5]: qHTS of pediatric cancer cell lines to identify multiple opportunities for drug repurposing: Confirmatory screen for MG 63 (6-TG R) cells (AID 1347119). Note: potency is the fitted concentration of half-maximal effect; nearly all actives have a fitted effect of over 55% in size. The note with it: MG-63 (6-TG resistant) osteosarcoma viability; series mostly up to 45.9 µM. In a few lines:
as §2

A short description of experiment [6]: qHTS of pediatric cancer cell lines to identify multiple opportunities for drug repurposing: Confirmatory screen for control Hh wild type fibroblast cells (AID 1347121). Note: nearly all actives have a fitted effect of over 70% in size. The note with it: viability qHTS; series mostly up to 45.9 µM. In a few lines:
as §2

A short description of experiment [7]: qHTS of pediatric cancer cell lines to identify multiple opportunities for drug repurposing: Confirmatory screen for Rh41 cells (AID 1347123).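 Note: potency is the fitted concentration of half-maximal effect; 48 h compound exposure; nearly all actives have a fitted effect of over 60% in size.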 The conditions noted are these: Rh41 rhabdomyosarcoma cells, viability/cytotoxicity qHTS; series mostly up to 45.9 µM. In a few lines:
as §2

Experiment [8] can be described thus: qHTS of pediatric cancer cell lines to identify multiple opportunities for drug repurposing: Confirmatory screen for Rh18 cells (AID 1347125). Note: potency is the fitted concentration of half-maximal effect; nearly all actives have a fitted effect of over 55% in size. The conditions noted are these: Rh18 rhabdomyosarcoma cells, viability; series mostly up to 45.9 µM. The gist of the method:
as §2

The nature of experiment [9]: qHTS of pediatric cancer cell lines to identify multiple opportunities for drug repurposing: Confirmatory screen for Saos-2 cells (AID 1347127). Note: nearly all actives have a fitted effect of over 60% in size. The conditions noted are these: Saos-2 osteosarcoma cell viability; series mostly up to 45.9 µM. In a few lines:
as §2

Experiment [10] in a line: qHTS of pediatric cancer cell lines to identify multiple opportunities for drug repurposing: Confirmatory screen for OHS-50 cells (AID 1347128).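 Note: compound exposure lasted 48 h at 37 degrees C; nearly all actives have a fitted effect of over 55% in size.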 The conditions noted are these: OHS-50 osteosarcoma cells viability; series mostly up to 45.9 µM. The gist of the method: as §2
The nature of experiment [11]: qHTS of pediatric cancer cell lines to identify multiple opportunities for drug repurposing: Confirmatory screen for SK-N-SH cells (AID 1347129).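 Note: cells exposed to compound for 48 h before viability read; nearly all actives have a fitted effect of over 60% in size.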 The conditions noted are these: SK-N-SH neuroblastoma cell viability; series mostly up to 46.1 µM. The gist of the method: as §2

As for `COC(=O)C=CC(=O)OC`, the Potency entry in experiment [1], in experiment [2], in experiment [6], in experiment [9], in [10] and in experiment [11] was “inactive” throughout. The Potency in experiment [3] was 3.29 µM (active); in experiment [4] it was 3.29 µM (active); in [5], 13.1 µM (active); in experiment [7] it was 23.3 µM (active); in experiment [8] it was 14.7 µM (active).
